Bioassay records: PubChem, several laboratories
Only some compounds are listed: those with a hit (about 4.5% of all), similar ones and a draw of the others.
dFosB act: activators of mouse delta FosB homodimer. purified delta FosB, TAMRA-CDK5 oligo fluorescence polarization; percent of positive-control signal above neutral wells. activation, % at 25 µM. 340,000 tested, 0.99% active. AID 493131;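 active = mean activation above about 17%, with every replicate also reaching it, limit read from the data, passing the limit was not always enough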
Rpn11 inh: inhibitors of human proteasome Rpn11 | O00487 | human 26S proteasome, Ub4-pepOG fluorescence polarization; 20S core pre-blocked with epoxomicin | inhibition, % at 20 µM | 360,000 tested, 0.59% active;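 active = inhibition at 20 µM, scaled to each plate's controls, above about 33%, limit read from the data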
NR3A LBD binder: NR3A (human) ligand-binding domain modulation. 340,000 tested, 2.5% active. AID 1259313. NR3A LBD differential scanning fluorimetry, Tm shift; 0% = protein alone, 100% = glycine-bound protein. Tm shift relative to glycine control, % at 25 µM;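 active = melting temperature shift of at least 10% of the positive control shift, at one fixed dose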
EBNA-1 inhibitor: blocks EBNA-1 binding to DNA. EBNA-1 DNA binding, fluorescence polarization. inhibition, % at 14.8 µM. 300,000 tested, 0.34% active; in the data active = inhibition above about 28%
TPT1 inh: C. albicans TPT1 enzyme inhibition; recombinant caTPT1, FP RNA substrate dephosphorylation; inhibition, % at 5 µM; 300,000 tested, 0.81% active; AID 1962;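 active = inhibition above the mean of all tested compounds plus 3 SD, set per screening campaign, cut at about 24% in these data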
ZTA DNA inh: blocks Epstein-Barr virus ZTA, an EBNA-1 counter-screen; ZTA-DNA binding, fluorescence polarization; inhibition, % at 11 µM; 320,000 tested, 0.15% active; AID 2234; in the data active = inhibition above about 33%
Target sequence (P03206 whole entry, looked up): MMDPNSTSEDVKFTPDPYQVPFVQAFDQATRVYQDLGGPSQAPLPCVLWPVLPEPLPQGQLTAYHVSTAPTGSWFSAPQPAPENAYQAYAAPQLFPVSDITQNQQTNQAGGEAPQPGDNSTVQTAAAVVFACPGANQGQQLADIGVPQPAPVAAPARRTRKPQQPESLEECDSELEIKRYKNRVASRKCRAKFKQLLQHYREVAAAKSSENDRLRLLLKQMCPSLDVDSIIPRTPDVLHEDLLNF
Rpn11 inh conf: confirmation of human proteasome Rpn11 inhibitors; shares compounds with Rpn11 inh; purified human 26S proteasome, Ub4-pepOG fluorescence polarization; proteasome pretreated with epoxomicin; inhibition, % at 20 µM; 1,900 tested, 29% active; AID 602318
MMP-2 counter: blocks human MMP-2, flagging nonselective RPN11 hits; shares compounds with Rpn11 inh; recombinant MMP-2, FRET peptide cleavage fluorescence; inhibition, % at 20 µM; 1,900 tested, 4% active; AID 602330;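 also: human MMP-2 activated beforehand with APMA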
Thrombin FP: counter-screen for RPN11 inhibitors: inhibition of bovine thrombin; 1,900 tested, 13% active; AID 602333; inhibition, % at 20 µM; shares compounds with Rpn11 inh; bovine thrombin cleavage of Ub4-pepOG, fluorescence polarization;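 active = mean inhibition at least 40% at 20 µM, or signal 3 deviations below plate average, so some actives read negative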
Each line names hits and unclear results; the compound was inactive in the other large screens (follow-up assays come after a bar, where shown). Rule as the data show it, unless noted: active = inhibition above about 40%; inactive = the rest.

CCC(=O)N1N=C(c2c(O)n(CCc3ccccc3)c(=O)[nH]c2=O)CC1c1ccc(OC)c(OC)c1 (stereo unspecified)	none (no result: dFosB act)
CC1CC(NC(=O)C2C3CCC(O3)C2C(=O)O)CC(C)(C)C1 (stereo unspecified)	none
CCN1C(=O)C(=Cc2cc(C)n(C3CC3)c2C)C(=O)N(CC)C1=S	none (not shown: Rpn11 inh)
Cc1ccc2c(c1)N(C(=O)CCC(=O)N1CCC3(CC1)OCCO3)CC(C)O2 (stereo unspecified)	none
Cc1ccccc1-n1c(O)c(/C=N/NC(=O)c2ccncc2)c(=O)[nH]c1=O	none
CN1/C(=C\C=C2C(=O)NC(=S)NC2=O)C(C)(C)c2ccccc21	none (no result: EBNA-1 inhibitor, TPT1 inh, ZTA DNA inh)
O=C(N/N=C/c1c(O)n(C2CCCCC2)c(=S)[nH]c1=O)c1ccccc1	Rpn11 inh 46 | Rpn11 inh conf 50 | MMP-2 counter inactive | Thrombin FP inactive
CCN(C(=O)COC(=O)C(O)(c1ccccc1)c1ccccc1)c1c(N)n(Cc2ccccc2)c(=O)[nH]c1=O	none (no result: EBNA-1 inhibitor, TPT1 inh, ZTA DNA inh)
CCN(CC)P(=O)(NC(=O)C(Cl)(Cl)Cl)N(CC)CC.[Cl-].[Cl-].[Cl-].[Nd+3]	dFosB act 41, Rpn11 inh 63 | Rpn11 inh conf inactive | MMP-2 counter inactive | Thrombin FP inactive
O=c1[nH]c(=S)[nH]c(O)c1N=Nc1ccc2c(c1)OCO2	Rpn11 inh 46 | Rpn11 inh conf inactive | MMP-2 counter inactive | Thrombin FP inactive
CCCCN1C(=O)/C(=C/C=C/c2ccco2)C(=O)NC1=S	Rpn11 inh 146 (no result: EBNA-1 inhibitor, TPT1 inh, ZTA DNA inh) | Rpn11 inh conf 155 | MMP-2 counter 47 | Thrombin FP 143
O=C(N/N=C/c1c(O)n(CCc2ccccc2)c(=O)[nH]c1=O)c1ccccc1	Rpn11 inh 45 (no result: dFosB act) | Rpn11 inh conf inactive | MMP-2 counter inactive | Thrombin FP inactive
CCOC(=O)COc1ccc(/C=C2\C(=O)NC(=S)N(c3ccc(OC)cc3)C2=O)cc1OC	none
CCc1ccc(NC(=O)C(C)OC(=O)c2c(C)nn(Cc3ccccc3)c2Cl)cc1 (stereo unspecified)	none
O=c1[nH]c(O)c(N=Nc2ccc3c(c2)OCCO3)c(=O)[nH]1	Rpn11 inh 55 | Rpn11 inh conf inactive | MMP-2 counter inactive | Thrombin FP inactive
Cc1ccccc1-n1c(O)c(/C=C2/C(c3ccccc3)=Nc3ccccc32)c(=O)[nH]c1=O	Rpn11 inh 41 | Rpn11 inh conf inactive | MMP-2 counter inactive | Thrombin FP inactive
CCC1C2Cn3c(nc4ccccc43)C1N(C)O2 (stereo unspecified)	none
